System: Vero E6 infected with SARS-CoV-2
Experiment: inhibition of SARS-CoV-2 cytopathic effect; higher = more antiviral protection, active = above 15
Conditions: 48 h

Measured: inhibition of SARS-CoV-2 cytopathic effect

CCC(=O)NC[C@@H]1C[C@H]1c1cccc2c1CCO2 [tasimelteon]
inactive: 1 nM -0.84% | 8.33 nM 1.68% | 100 nM -0.1% | 833.33 nM 0.64% | 10000 nM -1.54%

CC(C)(NS(=O)(=O)c1ccc(Oc2ccc(F)cc2)cc1)C(=O)NO
inactive: 1 nM 3.55% | 8.33 nM 0.75% | 100 nM 2.56% | 833.33 nM 0.48% | 10000 nM -0.6%

Cc1ccc2nc(N)[nH]c(=O)c2c1Sc1ccncc1 [nolatrexed]
inactive: 1 nM 0.89% | 8.33 nM 3.11% | 100 nM 1.17% | 833.33 nM 2.04% | 10000 nM -2.82%

CC(=O)[C@H]1CC[C@H]2[C@@H]3CCC4=CC(=O)CC[C@]4(C)[C@H]3CC[C@]12C [progesterone]
inactive: 1 nM -0.08% | 8.33 nM 0.75% | 100 nM 2.72% | 833.33 nM 2.43% | 10000 nM 5.82%

COc1ccc(-c2ccc3c(N4CCOC[C@@H]4C)nc(N4CCOC[C@@H]4C)nc3n2)cc1CO
inactive: 1 nM -1.08% | 8.33 nM -2.46% | 100 nM -3.62% | 833.33 nM -4.35% | 10000 nM -6.56%

CC(=O)N[C@@H](Cc1ccc(O)cc1)C(=O)O [N-acetyl-tyrosine]
inactive: 1 nM -0.05% | 8.33 nM 1.2% | 100 nM 0.23% | 833.33 nM 2.56% | 10000 nM 4.82%

CN(C)C(=N)NCCC[C@H](N)C(=O)O [asymmetrical-dimethylarginine]
inactive: 1 nM -0.33% | 8.33 nM -0.09% | 100 nM -1.65% | 833.33 nM 0.84% | 10000 nM 1.97%

Cc1nccn1CCC(C(N)=O)(c1ccccc1)c1ccccc1 [imidafenacin]
inactive: 1 nM -0.4% | 8.33 nM -0.55% | 100 nM 1.32% | 833.33 nM 4.43% | 10000 nM 0.89%

Nc1nnc(Sc2ncc([N+](=O)[O-])s2)s1
inactive: 1 nM 3.57% | 8.33 nM -1.18% | 100 nM -0.27% | 833.33 nM -2.43% | 10000 nM -20.9%

CC1(N)CCN(c2cnc(-c3cccc(Cl)c3Cl)c(N)n2)CC1
inactive: 1 nM -2.86% | 8.33 nM 2.23% | 100 nM 2.58% | 833.33 nM -1.51% | 10000 nM -9.83%

CC1(C)O[C@@H]2C[C@H]3[C@@H]4C[C@H](F)C5=CC(=O)C=C[C@]5(C)[C@H]4[C@@H](O)C[C@]3(C)[C@]2(C(=O)CO)O1 [flunisolide]
inactive: 1 nM -0.25% | 8.33 nM 0.14% | 100 nM -1.38% | 833.33 nM -0.29% | 10000 nM -0.97%

CC(CN1c2ccccc2Sc2ccccc21)N(C)C (stereo not given) [promethazine]
inactive: 1 nM -0.13% | 8.33 nM -0.16% | 100 nM -1.28% | 833.33 nM 0.5% | 10000 nM 3.03%

CC1=C(C(=O)O)N2C(=O)[C@@H](NC(=O)[C@H](N)c3ccccc3)[C@H]2SC1 [cephalexin]
inactive: 1 nM 2.47% | 8.33 nM 0.37% | 100 nM 0.73% | 833.33 nM -1.01% | 10000 nM -3.66%

O=C(Oc1ccccc1)c1ccccc1O [phenyl-salicylate]
inactive: 1 nM -7.58% | 8.33 nM -2.22% | 100 nM -0.85% | 833.33 nM 3.43% | 10000 nM 5.08%

COC(=O)C1=CO[C@@H](O[C@@H]2O[C@H](CO)[C@@H](O)[C@H](O)[C@H]2O)[C@@H]2C(CO)=CC[C@H]12 [geniposide]
inactive: 1 nM -1.56% | 8.33 nM -1.45% | 100 nM -10.1% | 833.33 nM -17% | 10000 nM -18.6%

O=C(O)CCCO
inactive: 1 nM 1.65% | 8.33 nM 2.68% | 100 nM 2.71% | 833.33 nM 1.83% | 10000 nM 1.79%

C[N+](C)(C)CCOC(=O)CCC(=O)OCC[N+](C)(C)C [succinylcholine-chloride]
inactive: 1 nM 2.27% | 8.33 nM -1.42% | 100 nM -2.35% | 833.33 nM 0.85% | 10000 nM 0.28%

CN(CC[C@@H](Oc1ccc(-c2ccccc2)cc1)c1ccc(F)cc1)CC(=O)O
inactive: 1 nM 0.18% | 8.33 nM 1.55% | 100 nM 0.56% | 833.33 nM 0.79% | 10000 nM 0.89%

COc1ccc(CC2NCCc3cc(OC)c(OC)cc32)cc1OC (stereo not given) [tetrahydropapaverine]
inactive: 1 nM 1.62% | 8.33 nM 0.89% | 100 nM -0.93% | 833.33 nM -3.46% | 10000 nM -3.09%

Source: the supplement of paper PMC13380429
